Screening data: PubChem BioAssay, National Center for Advancing Translational Sciences (NCATS)
This excerpt belongs to a sample that is enriched for hits.
KDM5B inh – blocks human KDM5B histone demethylase activity. Q9UGL1. KDM5B demethylase, FDH-coupled NADH fluorescence (FDH is formaldehyde dehydrogenase). Potency, µM (titrated, usually from 57.7 µM), hits mostly inhibitors. 220,000 tested, 2.6% active; active = well fitted inhibition curve with a large enough effect; also: 0% is about no effect; nearly all actives have a fitted effect of over 70% in size
Target sequence (Q9UGL1 whole entry, looked up): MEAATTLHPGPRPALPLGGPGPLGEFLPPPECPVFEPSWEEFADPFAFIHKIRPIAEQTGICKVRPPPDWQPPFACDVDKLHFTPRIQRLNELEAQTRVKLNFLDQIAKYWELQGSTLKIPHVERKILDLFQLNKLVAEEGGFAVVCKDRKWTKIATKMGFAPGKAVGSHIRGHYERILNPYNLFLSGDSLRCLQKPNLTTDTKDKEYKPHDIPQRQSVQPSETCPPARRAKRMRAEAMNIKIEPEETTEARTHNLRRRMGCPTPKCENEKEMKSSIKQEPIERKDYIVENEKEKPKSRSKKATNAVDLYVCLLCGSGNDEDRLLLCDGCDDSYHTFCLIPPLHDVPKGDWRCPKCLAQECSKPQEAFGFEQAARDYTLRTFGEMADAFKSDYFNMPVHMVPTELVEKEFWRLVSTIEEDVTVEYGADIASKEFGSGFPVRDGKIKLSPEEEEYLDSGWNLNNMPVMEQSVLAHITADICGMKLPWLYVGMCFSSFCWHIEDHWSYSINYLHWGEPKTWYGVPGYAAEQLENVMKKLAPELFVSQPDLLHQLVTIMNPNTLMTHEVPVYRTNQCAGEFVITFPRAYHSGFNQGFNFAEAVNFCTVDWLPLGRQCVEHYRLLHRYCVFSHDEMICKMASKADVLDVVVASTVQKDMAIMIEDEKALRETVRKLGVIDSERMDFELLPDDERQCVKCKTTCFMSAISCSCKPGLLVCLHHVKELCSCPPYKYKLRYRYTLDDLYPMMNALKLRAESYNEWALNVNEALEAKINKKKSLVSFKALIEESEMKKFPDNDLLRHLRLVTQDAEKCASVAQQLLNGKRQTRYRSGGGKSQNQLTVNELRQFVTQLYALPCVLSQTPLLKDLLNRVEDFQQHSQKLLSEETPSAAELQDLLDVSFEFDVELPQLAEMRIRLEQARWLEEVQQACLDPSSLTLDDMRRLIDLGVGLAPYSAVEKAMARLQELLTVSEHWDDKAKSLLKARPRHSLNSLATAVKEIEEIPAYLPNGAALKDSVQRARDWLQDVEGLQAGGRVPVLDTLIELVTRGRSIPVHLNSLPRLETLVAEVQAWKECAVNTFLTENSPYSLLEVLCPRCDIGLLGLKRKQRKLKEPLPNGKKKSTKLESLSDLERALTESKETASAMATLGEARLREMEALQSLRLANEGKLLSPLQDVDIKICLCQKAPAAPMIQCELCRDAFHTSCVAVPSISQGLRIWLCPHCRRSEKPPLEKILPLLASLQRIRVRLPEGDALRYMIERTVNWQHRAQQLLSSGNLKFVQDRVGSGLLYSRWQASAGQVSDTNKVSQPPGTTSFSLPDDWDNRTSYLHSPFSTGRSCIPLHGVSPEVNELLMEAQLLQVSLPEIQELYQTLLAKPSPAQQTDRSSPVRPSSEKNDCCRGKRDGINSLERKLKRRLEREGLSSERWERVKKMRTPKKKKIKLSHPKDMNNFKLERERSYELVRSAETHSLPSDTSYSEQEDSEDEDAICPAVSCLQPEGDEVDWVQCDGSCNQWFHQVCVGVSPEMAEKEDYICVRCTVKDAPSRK
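Coupled FDH/NAD⁺ fluorescence readout. KDM5BΔAP 200 nM final; compound titration, 10 min RT preincubation; substrate mix 12.5 µM H3K4me3, 25 µM 2-OG, 50 µM Fe(II), 100 µM ascorbate, 0.25 mM NAD⁺, 0.25 U/mL FDH; ΔRFU over 30 min.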
* marks the source's active call; other numbers are inactive results. Potency is read from the fitted curve at half-maximal effect.

Screening COc1cccc(-c2ccccc2NC(=O)C2CCN(Cc3cc(OC)ccc3O)CC2)c1 returned KDM5B inh 15.8µM*.
O=C(Cc1ccsc1)OCC(=O)c1ccc2c(c1)OCCO2 was read as KDM5B inh inactive.
`O=C(Nc1ccccc1C(=O)NC1CCCC1)c1ccnc(-n2cncn2)c1` gave KDM5B inh inactive.
Cc1cccc(NC(=O)Nc2ccc(C)n(CC(=O)O)c2=O)c1 was read as KDM5B inh 20µM*.
`N#C/C(=C\c1ccc(-c2cccc(C(F)(F)F)c2)o1)c1ccccc1` gave KDM5B inh inactive.
O=C(CCc1ncc(-c2c(F)cccc2F)o1)N1CCN(S(=O)(=O)c2cccc(Cl)c2)CC1 was read as KDM5B inh inactive.
Cc1ccc(C(=O)N2CCN(C3CCN(C)C3=O)CC2)cc1C (stereo not given) was read as KDM5B inh inactive.
For COc1cccc(C(=O)Nc2ccc3ncnc(N4CCCCC4)c3c2)c1 the results were KDM5B inh inactive.
O=C(c1ccc(C(F)(F)F)cc1)N1CCCN(C2CC2)CC1 was read as KDM5B inh inactive.
For CC(=O)N1CC(CO)C2(CCN(Cc3cccc(C#N)c3)CC2)C1 (stereo not given) the results were KDM5B inh inactive.
Screening Cc1cc(C)c2oc(C(=O)N(Cc3ccccc3)Cc3ccco3)cc(=O)c2c1 returned KDM5B inh inactive.
O=C(c1ccc(Cl)c(S(=O)(=O)N2CCOCC2)c1)N1CCOCC1 was read as KDM5B inh inactive.
Screening C/C(Cc1ccccc1)=N\NC(N)=S returned KDM5B inh inactive.
CCc1ccc(NC(=O)N2CCC(OC3CCN(S(C)(=O)=O)CC3)CC2)cc1 was read as KDM5B inh inactive.
`CC(C)(C)CC(=O)N1CCN2C(=O)c3cc(-c4cccc(C(F)(F)F)c4)ccc3NC(=O)[C@H]2C1` gave KDM5B inh inactive.
COc1ccccc1CCC(=O)N[C@@H]1CN(c2ccncn2)C[C@H]1CN(C)C was read as KDM5B inh inactive.
Screening O=C(CCn1cnnn1)N1CC(c2noc(C3CCCN3CC3CC3)n2)C1 (stereo not given) returned KDM5B inh inactive.
`O=C(OCCOc1ccccc1F)c1ccc2nccnc2c1` gave KDM5B inh inactive.
Screening CCCc1nnc(NC(=O)c2cc(=O)c3ccc(C)c(C)c3o2)s1 returned KDM5B inh inactive.
COc1cc(-c2nc(-c3ccc(Br)cc3)no2)cc(OC)c1OC was read as KDM5B inh inactive.
`COc1ccc2nc3n(c2c1)[C@@H](CNCc1ccccc1)COC3` gave KDM5B inh inactive.
For CCc1noc(-c2ccn3c(CNC(=O)Cc4ccc(F)cc4)nnc3c2)n1 the results were KDM5B inh inactive.
Screening O=C(NCc1cccnc1)c1cccnc1N1CC2CC(C1)[C@H]1CCCC(=O)N1C2 (stereo not given in full) returned KDM5B inh 28.2µM*.
`Cc1ccc(NC(=O)C(Sc2ccccc2)c2ccccc2)c(C)c1` (stereo not given) gave KDM5B inh inactive.
`CC(C)CNC(=O)CCNC(=O)NCc1nc2c(cnn2-c2ccccc2)c(=O)[nH]1` gave KDM5B inh inactive.
`Cc1cc(C)c(S(=O)(=O)n2cc3c(=O)n(C)c(=O)n(C)c3n2)cc1C` gave KDM5B inh inactive.
O=C(Cc1cccs1)N1CCC(Nc2cccnc2)C1 (stereo not given) was read as KDM5B inh inactive.
For Cc1c(C#N)c(N)nc2c3c(sc12)NC(=O)CC3c1ccccc1F (stereo not given) the results were KDM5B inh inactive.
For COC(=O)C1CCN(Cc2cc(=O)oc3ccc(Cl)cc23)CC1 the results were KDM5B inh inactive.
C[S+](=O)([O-])c1cccc(NC(=O)c2cnc3n2CCN(CCc2ccccc2)CC3)c1 was read as KDM5B inh inactive.
CC(C)(CC(=O)O)CC(=O)Nc1cccc(C(F)(F)F)c1 was read as KDM5B inh inactive.
`FC(F)(F)c1ccc(N2CCC(N[C@@H]3C[C@@H]4OCC[C@@H]43)CC2)nc1` gave KDM5B inh 20µM*.
Screening O=C(Cc1ccccc1)NCC(=O)N1CCN(c2ccccc2F)CC1 returned KDM5B inh inactive.
COc1cc(C(=O)NC2Cc3ccccc3C2)cc(OC)c1OC was read as KDM5B inh inactive.
Screening Cn1nc(C(C)(C)C)cc1NC(=O)c1cccc(Br)c1 returned KDM5B inh inactive.
`COCC(=O)N1CC[C@H](c2nnc(-c3ccc(C)cc3)o2)C1` gave KDM5B inh inactive.
For CCOc1ccc(NC(C)(CC)c2nnnn2-c2c(C)cccc2C)cc1 (stereo not given) the results were KDM5B inh inactive.
For O=C(NCc1ccc(N2CCOCC2)cc1)c1cccc2c1CCN2C(=O)C1CC1 the results were KDM5B inh inactive.
CN(C)CCNC(=O)c1ccc(-c2ccc(N3CCCCCC3)nc2)cc1 was read as KDM5B inh 25.1µM*.
For O=C(Cn1ncc2ccccc2c1=O)NCCCC1CCCC1 the results were KDM5B inh inactive.
Screening O=C(N[C@@H]1CN(c2ncccn2)C[C@H]1CO)c1ccoc1 returned KDM5B inh 12.6µM*.
Screening O=C(Nc1ccccc1)N[C@H]1CO[C@H]2[C@@H]1OC[C@@H]2Nc1nccc(C2CCCC2)n1 returned KDM5B inh inactive.
O=C(NC1CCCc2ccccc21)c1cc2c(s1)CCC2 (stereo not given) was read as KDM5B inh inactive.
For C[S+](=O)([O-])c1ccc(-c2nc(C(=O)NCc3cccs3)n3ccccc23)cc1 the results were KDM5B inh inactive.
`O=C(NCC(F)(F)F)c1nn(Cc2ccccc2)c(=O)c2ccccc12` gave KDM5B inh inactive.
For O=C1COCC2(CN1Cc1cccc(OC(F)(F)F)c1)CN(c1ccccc1F)C2 the results were KDM5B inh inactive.
Screening CC#CCn1cc2c3c(cccc31)[C@H](CC(C)C)N[C@H](C(=O)N1CCN(CCOC)CC1)C2 returned KDM5B inh 28.2µM*.
Cn1nc(C(=O)N2CCCCCCNC(=O)CC2)c2ccccc21 was read as KDM5B inh inactive.
Screening FC(F)(F)c1ccc(N2C3CCC2CN(Cc2ccc(-c4cccs4)cc2)C3)cc1 returned KDM5B inh 28.2µM*.
CCCn1nc(C(=O)OCC(=O)N2c3ccccc3CC2C)c2ccccc2c1=O (stereo not given) was read as KDM5B inh inactive.
For Clc1ccc(-c2nc(CSc3nncc4ccccc34)no2)cc1 the results were KDM5B inh inactive.
`COCc1n[nH]c(=S)n1Cc1ccc(Cl)cc1` gave KDM5B inh inactive.
Screening CC(C)c1ccc(CN(C)C(C)C(=O)NCc2cccs2)cc1 (stereo not given) returned KDM5B inh inactive.
For COc1ccnc(-c2nnc3ccc(N(C)Cc4ccccc4)nn23)c1 the results were KDM5B inh inactive.
`COc1cc(OC)cc(C(=O)Nc2ccc(N3CCCC3)nc2)c1` gave KDM5B inh inactive.
COc1ccc(-c2ccc(C(=O)N3Cc4[nH]cnc4CC3C(=O)O)o2)cc1 (stereo not given) was read as KDM5B inh 28.2µM*.
Screening CCCn1c(SCC(=O)Nc2ccc(F)cc2)nc(O)cc1=O returned KDM5B inh inactive.
Screening O=C1CO[C@H]2CN(c3ncccn3)C[C@H]2N1Cc1ccccc1 returned KDM5B inh 35.5µM*.
Cc1ccccc1-c1[nH]nc2ncc(-c3ccccc3O)nc12 was read as KDM5B inh inactive.
Screening COCCOCC1(CNC(=O)C2CCOCC2)C[C@@H](O)[C@@H](O)C1 (stereo not given in full) returned KDM5B inh inactive.
Screening C=CCNC(=O)c1cccc(C(=O)OC)c1 returned KDM5B inh inactive.
N#CC(c1nc2ccccc2nc1N1CCCCC1)S(=O)(=O)c1cccc(Cl)c1 (stereo not given) was read as KDM5B inh inactive.
`CC(C)C[C@@H]1N[C@H](C(=O)O)Cc2cn(CC3CCC3)c3cccc1c23` gave KDM5B inh 31.6µM*.
